Test results taken from PubChem BioAssay AID1671448 (Corson Lab, School of Medicine, Indiana University, 2021).
Among all 20,000 compounds or so, about 660 (3.3%) were called active.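 The calls were made as follows: active = enzyme reaction rate more than 3 SD below the solvent-only control wells on the same plate; inactive = the rest.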 Shown is part of a subset that was picked to be rich in actives.

The compounds below were run against Ferrochelatase, mitochondrial (Homo sapiens) (UniProt P22830) (assay: inhibitors of human ferrochelatase, primary screen, biochemical, purified FECH, Ni-mesoporphyrin absorbance (AID 1671448)). Conditions: Ni-mesoporphyrin absorbance 550 nm, screened at 10 µM (by protocol).
Sequence of Ferrochelatase, mitochondrial (Homo sapiens) (P22830 whole entry, looked up): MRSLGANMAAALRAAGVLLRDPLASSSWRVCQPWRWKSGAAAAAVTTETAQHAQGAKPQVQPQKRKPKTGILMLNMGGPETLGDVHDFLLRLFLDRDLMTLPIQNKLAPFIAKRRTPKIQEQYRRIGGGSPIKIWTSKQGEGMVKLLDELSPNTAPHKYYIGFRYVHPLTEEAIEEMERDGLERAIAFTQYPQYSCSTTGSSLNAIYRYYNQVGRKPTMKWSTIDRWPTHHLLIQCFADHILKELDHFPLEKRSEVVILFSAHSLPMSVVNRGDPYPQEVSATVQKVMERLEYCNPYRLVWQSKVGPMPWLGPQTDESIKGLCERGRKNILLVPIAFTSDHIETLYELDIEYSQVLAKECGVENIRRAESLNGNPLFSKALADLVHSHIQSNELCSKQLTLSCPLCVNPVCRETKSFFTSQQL

| SMILES | outcome |
| --- | --- |
| Cc1cc(C)c(-c2c(-c3ccccc3)ncn2CCOCCO)c(C)c1 | inactive |
| O=C(CN1CCCN(Cc2cccc(F)c2)S1(=O)=O)Nc1ccc(Br)cc1 | inactive |
| NC(=O)c1cccc(CC2CCN(C(=O)CCc3cn4ccccc4n3)C2)c1 (configuration not stated) | inactive |
| CCOc1ccc(NC(=O)Nc2c(C)nc3nc(C4CC4)[nH]n3c2=O)cc1 | inactive |
| O=C(NCc1ccccc1)c1nc(N2CCOCC2)c2oc3ccccc3c2n1 | inactive |
| CCc1c(C)nc2ncnn2c1Sc1ccc(NC(=O)Cc2cccs2)cc1 | inactive |
| CC(=O)Nc1ccc(S(=O)(=O)N2CCN(Cc3nc4cccnc4n3-c3ccc(C)cc3)CC2)cc1 | active |
| Cc1ccc(C2=CC(c3ccc(C)cc3)n3nc(NC(=O)c4ccco4)nc3N2)cc1 (configuration not stated) | active |
| COc1ccccc1NC(=O)CN1CCN(Cc2ccccc2C)S1(=O)=O | inactive |
| Cc1c(F)cccc1NC(=O)CNC(c1ccccn1)C(F)(F)F (configuration not stated) | inactive |
| Cc1cc(C)n(CCC(=O)N(Cc2ccccc2C)CC2CCCO2)c(=O)n1 (configuration not stated) | inactive |
| Cc1cc(C)cc(Nc2nc(N3CCOCC3)nc3c2cnn3-c2ccccc2)c1 | inactive |
| CNS(=O)(=O)c1ccc(C2NCCc3[nH]cnc32)cc1 (configuration not stated) | inactive |
| CCOc1cc(-c2c(-c3ccccc3)ncn2Cc2c(C)n[nH]c2C)ccc1OC | inactive |
| Cc1cc(C)nc(SC(C)c2n[nH]c(Cc3ccccc3)n2)n1 (configuration not stated) | inactive |
| COc1ccc(CNc2nc3nc(CN4CCN(c5ccccc5OC)CC4)cc(=O)n3[nH]2)cc1 | active |
| COCCNC(=O)C1(C)Cn2c(cc3ccsc32)C(=O)N1c1ccc(OC)cc1 (configuration not stated) | inactive |
| COCCNC(=O)Cn1c(C(=O)OC)cc2ccsc21 | inactive |
| CCc1c(C)nc2ncnn2c1Sc1ccc(NC(=O)c2cc(OC)cc(OC)c2)cc1 | active |
| CCCn1ccnc1C1CC(=O)Nc2c1c(C(C)C)nn2-c1ccccc1 (configuration not stated) | inactive |
| CC(=O)N1CCN(Cc2nc3c(C)c(C)ccc3[nH]2)CC1 | inactive |
| CC(COc1ccccc1)NCc1nnc(-c2ccccc2)o1 (configuration not stated) | active |
| CCN(CC)CCNc1nc(Nc2cccc(C)c2)c2cnn(-c3ccccc3)c2n1 | inactive |

| SMILES | outcome |
| --- | --- |
| CCc1ccc(NC(=O)CN2CCN(Cc3cccc(C)c3)S2(=O)=O)cc1 | active |
| CCCS(=O)(=O)N1CCC(n2c(C(F)(F)F)nc3cccnc32)CC1 | inactive |
| O=C1CN(S(=O)(=O)c2cc(C(=O)N3CCCC3)cs2)c2ccccc2N1 | inactive |
| Cc1cccc(-c2nc3nc(CN(C)Cc4ccccc4)cc(=O)n3[nH]2)c1 | active |
| CC(C)(C)CNC(=O)c1[nH]cnc1C(=O)NCC1CC1 | inactive |
| CN(C)c1ccc(CNC(=O)c2nc(N3CCCC3)c3oc4ccccc4c3n2)cc1 | inactive |
| CC(C)(C)c1ccc(-c2nc3nc(CNc4ccccc4Cl)cc(=O)n3[nH]2)cc1 | active |
| CCc1cc(-c2nccn2CCCc2nn[nH]n2)on1 | inactive |
| CCc1c(C)nc2ncnn2c1Sc1ccc(NC(=O)Nc2cccc(C)c2C)cc1 | inactive |
| O=S(=O)(NCCn1c(-c2ccccc2)nc2cccnc21)c1ccc(C2CCCCC2)cc1 | inactive |
| Cc1cccc(C(C(=O)NC2CCN(S(C)(=O)=O)CC2)N(C)C)c1 (configuration not stated) | inactive |
| CCOc1ccc(CCNC(=O)CN2C(=O)C=C(CC(=O)OC)Nc3ccccc32)cc1OCC | inactive |
| CCCc1cc(Sc2ccc(NC(=O)Nc3cccc(F)c3)cc2)n2ncnc2n1 | inactive |
| Cc1nnc(SCC(=O)N2CCC(C(O)C(C)C)CC2)s1 (configuration not stated) | inactive |
| Cc1cc(Sc2ccc(NC(=O)Nc3ccc(F)c(Cl)c3)cc2)n2ncnc2n1 | inactive |
| CC(c1cccs1)N(C)Cc1cnc(-c2ccco2)nc1 (configuration not stated) | inactive |
| COc1ccccc1C(=O)Nc1cc(C)nn1-c1ncnc2c1cnn2-c1ccc(C)cc1C | inactive |
| O=C(Nc1nc2n(n1)C(c1ccccc1)C=C(c1ccc(Cl)cc1)N2)c1ccc(F)cc1 (configuration not stated) | inactive |
| COc1ccc(C(=O)N(Cc2nc3nc(C)cc(C)n3n2)c2ccc(F)cc2)cc1 | inactive |
| O=C(NCc1ccccc1)c1nc[nH]c1C(=O)NCc1cccc(C(F)(F)F)c1 | active |
| COc1ccccc1C(=O)Nc1nc2n(n1)C(c1ccc(F)cc1)C=C(c1ccccc1)N2 (configuration not stated) | active |
| Cc1cc(C)cc(C(=O)NCCn2c(-c3ccccc3)nc3cccnc32)c1 | inactive |
| CCc1ccc(S(=O)(=O)N2CCN(Cc3nc4cccnc4n3-c3ccccc3)CC2)cc1 | inactive |

| SMILES | outcome |
| --- | --- |
| Cc1cc(C)n(CCNC(=O)c2cc(-c3ccccc3)n[nH]2)c(=O)n1 | inactive |
| Cc1cc(C)cc(CCC(=O)NC(C)c2n[nH]c(C)n2)c1 (configuration not stated) | inactive |
| O=C(NCC1CCN(Cc2ccccc2F)C1)c1cc(Cl)no1 (configuration not stated) | inactive |
| CC(C)c1nccn1Cc1nc2ccccc2c(=O)[nH]1 | inactive |
| CCOc1ccc(-c2nc(Cn3c(=O)c4cnc(-c5ccc(OC)cc5)nc4n(C)c3=O)c(C)o2)cc1 | inactive |
| O=C(O)CC1CNCCN(C(=O)c2cccc(Oc3ccccc3)c2)C1 (configuration not stated) | inactive |
| CCc1nc2nc(C)[nH]n2c(=O)c1NC(=O)Nc1cccc(C(F)(F)F)c1 | inactive |
| CCc1cccc(NS(=O)(=O)c2ccc3c(c2)CCN3C(=O)CCC(=O)N2CCOCC2)c1 | inactive |
| CC(C)CCNC(=O)c1nc[nH]c1C(=O)NCC(C)(C)C | inactive |
| O=C(Nc1nc2n(n1)C(c1c(F)cccc1Cl)C=C(c1ccccc1)N2)c1ccc(F)cc1 (configuration not stated) | inactive |
| CCN(CC)Cc1cnc2c(C(=O)N3CCC(Cn4cccn4)CC3)cnn2c1 | active |
| CC1CNC(=O)CCN1Cc1ccc2cccc(Cl)c2n1 (configuration not stated) | inactive |
| COc1cccc2c1OCCCN(C(=O)[C@@H]1Cc3ccccc3N1)C2 | inactive |
| Cc1ccc(-c2ccnc(-c3ccc(CCC(=O)O)cc3)n2)c(C)n1 | inactive |
| CCOC(=O)CCc1c(C)nc2nc(CNc3ccccc3F)[nH]n2c1=O | active |
| COc1cccc(Cn2c(CNS(=O)(=O)c3cccc(Cl)c3)nc3cccnc32)c1 | inactive |
| Cc1cccc(CNC(=O)N2CCN(Cc3nc4cccnc4n3-c3ccc(F)cc3)CC2)c1 | inactive |
| Cc1ccc(-c2c(-c3ccccc3)ncn2CCN2CCCC2=O)c(F)c1 | inactive |
| Cc1nc(C(C)C)sc1CNC(=O)c1cn(CC2CCCNC2)nn1 (configuration not stated) | inactive |
| O=C(Nc1nc2n(n1)C(c1ccc(Cl)cc1)C=C(c1ccc(Cl)cc1)N2)c1ccccc1 (configuration not stated) | inactive |
| CCn1ccc(-c2n[nH]c(=O)n2Cc2ccccc2F)n1 | inactive |
